Bioassay records (PubChem)
This is one part of a sample in which hits are shown more often than they occur.
Shh pathway inh: Sonic Hedgehog pathway inhibition; inhibition, % (no concentration beside the values); Shh-LIGHT2 Gli-luciferase reporter, 30 h; 22,000 tested, 2.1% active;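 active means mean inhibition across valid replicates above about 65%, limit read from the data; inconclusive means mean under the limit, yet half or more replicates past it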;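 further: pathway switched on by Shh-conditioned medium diluted 1 in 25 in low serum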
MITF inh: MITF inhibition. inhibition, % (test concentration not listed). 37,000 tested, 0.28% active. TRPM1 promoter luciferase, luminescence, 24 h. AID 2240; in the data active means inhibition above about 85%; inconclusive means no clear call, values can overlap the other calls; inactive means below about 68%;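 further: human melanocyte line stably carrying TRPM1 promoter luciferase reporter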
BJeLR viab HTS: BJeLR cell viability reduction. 30,000 tested, 0.64% active. BJeLR fibroblasts viability, CellTiterGlo ATP luminescence, 48 h; HRASV12, hTERT and SV40 LT/ST transformed. viability loss activity score, % (no concentration beside the values); in the data active means viability loss activity score above about 50%; inconclusive means no clear call, values can overlap the other calls; inactive means below about 35%;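 further: higher score means fewer live cells and less ATP luminescence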
Large screens that a line does not name were inactive.

O=c1c2ccccc2[nH]c(=S)n1CC1COc2ccccc2O1 (configuration not stated)	none (no result: Shh pathway inh, MITF inh)
C[C@@H]1CN([C@H](C)CO)C(=O)c2cccc(NC(=O)Nc3ccc(C(F)(F)F)cc3)c2O[C@@H]1CN(C)S(=O)(=O)c1ccc(Cl)cc1	none
Cc1ccc(S(=O)(=O)N(C)C[C@@H]2Oc3c(NC(=O)Nc4ccc5c(c4)OCO5)cccc3C(=O)N([C@@H](C)CO)C[C@H]2C)cc1	none
C[C@@H]1CN([C@H](C)CO)C(=O)c2cccc(NC(=O)Nc3ccc(F)cc3)c2O[C@H]1CN(C)S(=O)(=O)c1ccccc1	none
O=C(NCC1CCCO1)c1ccc2c(c1)sc1nc(-c3ccccc3)cn12 (configuration not stated)	none (no result: Shh pathway inh, MITF inh)
c1ccc(-c2cnc3nonc3n2)cc1	Shh pathway inh 82
Cc1ccc(-n2cc(-c3ccccc3)nc2SCC(=O)NCCc2ccccc2)cc1	none (no result: Shh pathway inh, MITF inh)
Cc1ccc(S(=O)(=O)N(C)C[C@H]2Oc3c(NC(=O)Nc4ccc5c(c4)OCO5)cccc3C(=O)N([C@@H](C)CO)C[C@H]2C)cc1	none
CCCC(C)C(=O)NCc1ccc(C)cc1 (configuration not stated)	none (no result: Shh pathway inh, MITF inh)
CCc1ccc(NC(=O)CSc2c3c(nc4ccccc24)CCCC3)cc1	none (no result: Shh pathway inh, MITF inh)
CC(C)NC(=O)Nc1cccc2c1O[C@H](CN(C)S(=O)(=O)c1ccc(Cl)cc1)[C@@H](C)CN([C@H](C)CO)C2=O	none
CC(C)(C)c1ccc(-c2cc3ncc(-c4ccccc4)c(N)n3n2)cc1	none (no result: Shh pathway inh, MITF inh)
Cc1ccc(/C=c2\sc3ncnn3c2=O)o1	none (no result: Shh pathway inh, MITF inh)
C[C@H]1CN([C@@H](C)CO)C(=O)c2cccc(NC(=O)Nc3ccc(F)cc3)c2O[C@H]1CN(C)S(=O)(=O)c1ccc(Cl)cc1	Shh pathway inh 108
Cc1ccc(S(=O)(=O)N(C)C[C@@H]2Oc3c(NC(=O)Nc4ccccc4)cccc3C(=O)N([C@@H](C)CO)C[C@H]2C)cc1	none
Cc1cc2ncc(-c3ccccc3)nc2cc1C	none
CC(C)NC(=O)Nc1cccc2c1O[C@H](CN(C)S(=O)(=O)c1ccc(F)cc1)[C@H](C)CN([C@H](C)CO)C2=O	none
CCN1CCCC1CNC(=O)c1ccc2c(c1)sc1nc(-c3ccc(C)cc3)cn12 (configuration not stated)	BJeLR viab HTS 95 (no result: Shh pathway inh, MITF inh)
COc1cc2c(cc1O)CCC1C2CC[C@@]2(C)C1CC[C@@H]2O (some centres not stated)	Shh pathway inh 91
C[C@H](CO)N1C[C@H](C)[C@H](CN(C)S(=O)(=O)c2ccccc2)Oc2c(NC(=O)Nc3ccc(F)cc3)cccc2C1=O	Shh pathway inh 71
C[C@@H]1CN([C@@H](C)CO)C(=O)c2cccc(NC(=O)Nc3ccc(C(F)(F)F)cc3)c2O[C@@H]1CN(C)S(=O)(=O)c1ccc(Cl)cc1	Shh pathway inh inconclusive, MITF inh 87
CC(C)NC(=O)Nc1cccc2c1O[C@@H](CN(C)S(=O)(=O)c1ccc(Cl)cc1)[C@@H](C)CN([C@H](C)CO)C2=O	Shh pathway inh 102
CC(C)NC(=O)Nc1cccc2c1O[C@H](CN(C)S(=O)(=O)c1ccc(Cl)cc1)[C@H](C)CN([C@@H](C)CO)C2=O	none
O=S(=O)(c1ccc(C2CCCCC2)cc1)N1CCc2ccccc21	none (no result: Shh pathway inh, MITF inh)
COc1ccc(NC(=O)CSc2nc(-c3ccccc3)cc(=O)[nH]2)cc1	none (no result: Shh pathway inh, MITF inh)
CN1C(=O)C(CC(=O)Nc2ccc(F)cc2)N(Cc2ccccc2)C1=S (configuration not stated)	none (no result: Shh pathway inh, MITF inh)
CC(C)NC(=O)Nc1cccc2c1O[C@@H](CN(C)S(=O)(=O)c1ccc(F)cc1)[C@@H](C)CN([C@@H](C)CO)C2=O	Shh pathway inh 80
C[C@H]1CN([C@@H](C)CO)C(=O)c2cccc(NC(=O)Nc3ccc4c(c3)OCO4)c2O[C@H]1CN(C)S(=O)(=O)c1ccc(Cl)cc1	Shh pathway inh 107
C[C@@H]1CN([C@H](C)CO)C(=O)c2cccc(NC(=O)Nc3ccc(F)cc3)c2O[C@H]1CN(C)S(=O)(=O)c1ccc(Cl)cc1	none
COc1cc(C)c2c(c1)CCC1C2CCC2(C)C(O)CCC12 (configuration not stated)	Shh pathway inh inconclusive
COc1ccc(C=Nc2ccc(Br)cc2)cc1	Shh pathway inh 69
CO[C@@]12[C@@H]3NC3CN1C1=C(C(=O)C(N)=C(C)C1=O)[C@@H]2COC(N)=O (some centres not stated)	Shh pathway inh 67
COc1cc2ccccc2cc1C(=O)Nc1ccc2c(c1)OCCO2	none (no result: Shh pathway inh, MITF inh)
CC(C)NC(=O)Nc1cccc2c1O[C@@H](CN(C)S(=O)(=O)c1ccc(Cl)cc1)[C@@H](C)CN([C@@H](C)CO)C2=O	Shh pathway inh 96
COc1ccc(/C=N/n2cnnc2)cc1	none (no result: Shh pathway inh)
COc1ccc(CCNC(=O)c2cn(C3CCCC3)c(=O)c3c2c2ccccc2n3C)cc1OC	none (no result: Shh pathway inh, MITF inh)
